Measured values reported in article PMC12136788.
Positions count from the first letter of the chain named. Over roughly 24,000 sequences, “enrichment r” has its median near 0.99; the highest 2% begin near 3.7. Many of the other results were omitted from the sample, so the highest values are more common in it than they were.

T1: UNK ZnF1-3 (human, UniProt Q9C0B0 31-174)
T1 sequence: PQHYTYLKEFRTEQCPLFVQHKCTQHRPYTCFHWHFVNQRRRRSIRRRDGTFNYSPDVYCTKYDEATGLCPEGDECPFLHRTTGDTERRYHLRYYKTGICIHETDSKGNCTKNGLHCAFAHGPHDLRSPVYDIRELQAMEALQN

B1: chr9:109937893:109937894:+_ENSMUSG00000032479_ENSMUST00000165876|mus_mus|motif|central (ssRNA)
RNA: GGGAGUUCUACAGUCCGACGAUCUUCACGUGGUUUUUCUUCAGUCUGUACAGUUCCUUUGUCUUUAAUUGGAACUGUUGCGGCUUUUGUUUCCAAGGGCAGUGCAAGAUCGGAGGCUGGAGCCAUGCUGUUGUCCACAAUCAGCAACAGAGGAUUGAGCAUCA
B2: 126495366_126496508_792_3pUTR_ENSMUSG00000040502_ENSMUST00000040307|mouse|control|control (ssRNA)
RNA: GGGAGUUCUACAGUCCGACGAUCAUUAGGCAGGGUUGGUGUGUGCAACGCACUGAGCCGUCACAGCGGCAAGGGCUCAGGAGCUCCCCCUGCUCCGGGCCUUGGAAGCAGAUCCUGCACUGGGGGGUUCGGAGCCCACUGUCCCAACAGAGGAUUGAGCAUCA
B3: chr7:149838571:149838572:-_ENSMUSG00000048583_ENSMUST00000000033|mus_mus|motif|central (ssRNA)
RNA: GGGAGUUCUACAGUCCGACGAUCCAUGUAUCACUUGGCAGUGCCAUCUCCUUAUCUGGCCAAACUUAUUCUACACUGGCGGGUCAUUGGUCCUCAUGGCGGGGGUGGUUGGGGAGCACCGGGCUCACCAUGUGGACAGGUGCUCAACAGAGGAUUGAGCAUCA
B4: chr6:74304526:74304527:-_ENSG00000119899_ENST00000355773|hu_mus|motif|central (ssRNA)
RNA: GGGAGUUCUACAGUCCGACGAUCCAAGUUUAUCAGUGUGUGUGUGUGUGUGUGUGUCCAUUUCAGCUUCAUUUCCGGUGCCCUUACCUUAUAUCAUACUGCCUUUCCUGCAGCCUGAUAUGUGAACCCAGUAUACGGCCUGGCCAACAGAGGAUUGAGCAUCA
B5: chr9:15470827:15470828:-_ENSG00000164985_ENST00000397519|hu_hu|motif|central (ssRNA)
RNA: GGGAGUUCUACAGUCCGACGAUCGAAUGUCAAGAGAAGGGCCCCAUUCUCAGGGAUAUAACUGCUAUUCCAGUUUAAUAACGGGCUUCAAAACAAAAUGAAUUUUUAUAUUUUCUAGAUGAAUAAUGUACAACCACCAUCUUCCAACAGAGGAUUGAGCAUCA
B6: chr5:137088537:137088538:-_ENSG00000177733_ENST00000314940|hu_mus|motif|central (ssRNA)
RNA: GGGAGUUCUACAGUCCGACGAUCUCCCGCCCGCCCACCCGCCCCCCCAAAAAACACAAAUUAAAACAAGACAUUUUUUUGCGGGUAUAAAAACGACCAAGGUCCAAGUAAUAAUAAAAAAAUAGAGUCCAUCAAUGACUGUAACAACAGAGGAUUGAGCAUCA
B7: chr4:57314706:57314707:+_ENSG00000128050_ENST00000264221|hu_mus|hu_hu_hu_mus_True|48_88 (ssRNA)
RNA: GGGAGUUCUACAGUCCGACGAUCCAGAAUUUCAAAAAUAGCUUGUGUAGCAUGACUCAUGAUGUCCACUUCAGUCUGCCCUAUAACAAGUCCAGCAAAACAGAAUUUUGCAGCAAUGAGUUGCUCCUCAGACCACUGUGGAUCCAACAGAGGAUUGAGCAUCA
B8: chr5:137088537:137088538:-_ENSG00000177733_ENST00000314940|hu_mus|FALSE|FALSE (ssRNA)
RNA: B6 RNA with G82U, G83A
B9: chr5:137088537:137088538:-_ENSG00000177733_ENST00000314940|hu_hu|motif|central (ssRNA)
RNA: GGGAGUUCUACAGUCCGACGAUCCAGCAAGUUCACUCCCUCCCUCCCCCCAAAAAACACAAAUUAAAACAAGACAUUUUGCGGGUAUAAAAACGACCAAGGUCCAAGUAAUAAUAAAAAAAUAGAGUCCAUCAAUGACUGUAACAACAGAGGAUUGAGCAUCA
B10: chr5:137088537:137088538:-_ENSG00000177733_ENST00000314940|hu_hu|FALSE|FALSE (ssRNA)
RNA: B9 RNA with G82U, G83A
B11: chr4:57314706:57314707:+_ENSG00000128050_ENST00000264221|hu_mus|hu_hu_hu_mus_True|88_98 (ssRNA)
RNA: B7 RNA with U42C, U90G
B12: chr4:88367131:88367132:-_ENSMUSG00000070923_ENSMUST00000094993|mus_mus|FALSE|FALSE (ssRNA)
RNA: GGGAGUUCUACAGUCCGACGAUCUUGGUAAUUGCUUGCUUCCAAAAGUAAAUUCACACAGGUAUUGUCUGUUCUCAUGAAAUCUACUGUCUGCACAUAGUUGAUGAGAUCCUGUGGUGUCAUCAGUGGAAAGCGAAUAUUCUUCAACAGAGGAUUGAGCAUCA
B13: chr12:16048344:16048345:+_ENSG00000023734_ENST00000419869|hu_hu|hu_hu_hu_mus_True|78_98 (ssRNA)
RNA: GGGAGUUCUACAGUCCGACGAUCAGAUCGUCCAUAAGUUAUAACCAAAAUCUCUCCCUCAGGAAUAUACUCCAUGCUGCUAACAGACAUAUUAAAAUUCAGAGAUUUCACUUCUGUCAUUGUGGCAUGAUCCCAGAGCCGAACCAACAGAGGAUUGAGCAUCA
B14: 201281127_201284068_384_CDS_ENSG00000196141_ENST00000360760|human|control|control (ssRNA)
RNA: GGGAGUUCUACAGUCCGACGAUCCGGCUGCAGGGGCCCUGCCUCAGGCCUCUCCACCUUGUCUUUAGCAUCUUUGUUGCCUUGAUGCUGCUUGGACUUGCUUCUUUUUCUUUUAUUGUUCUUCUUUUUUCCUGUCAUAUUCCACAACAGAGGAUUGAGCAUCA
B15: chr4:144460044:144460045:+_ENSG00000153147_ENST00000283131|hu_mus|hu_hu_hu_mus_False|1_78 (ssRNA)
RNA: GGGAGUUCUACAGUCCGACGAUCACGGUCCAUAGCCUGAAGAUCAACUUGCGGAUUCCAAUCAGAAUCAUAUAAAAUGACUACAUCAGCAGUUGCAAGAUUGAUGCCCAGACCACCAGCACGUGUGCUUAGCAUAAAAACAAACAACAGAGGAUUGAGCAUCA
B16: 32049908_32050383_1188_CDS_ENSMUSG00000039262_ENSMUST00000036691|mouse|control|control (ssRNA)
RNA: GGGAGUUCUACAGUCCGACGAUCUUCUUUCCCAUCUUGGUCGUUCAUCUGGAACUGUCUGAAAGGAACACGGGGUUCCAGGCGGAGCUGAGGAAGGGGAAAAGAGCUUCGUUCCACCGUAGUCUGGUUCUCUGAUGACUGUGGCAACAGAGGAUUGAGCAUCA
B17: chr16:1859243:1859244:-_ENSG00000063854_ENST00000397353|hu_mus|FALSE|FALSE (ssRNA)
RNA: GGGAGUUCUACAGUCCGACGAUCAAUUAACUGAAAAGUAGACUGUCCUGCAUUAGCAGCAGGCCAGUCGGUUAGAAGUCCCUGUCCCAGCGUGGGUGUGCCUCAGUCCCGAGGCACCUUGAACUGGUCCUUCUCCCUGCGGAUCAACAGAGGAUUGAGCAUCA
B18: chr19:15981513:15981514:-_ENSMUSG00000024640_ENSMUST00000025542|mus_hu|motif|central (ssRNA)
RNA: GGGAGUUCUACAGUCCGACGAUCUAAAGCAUCAUCUCCUUUGGCAUUGCCAAUGCGGAAUGGAAUAUUCAUCUUGCUUCGGUUUUGGGGCUCCACUGGACAAACGUAGAAUCCUUGAGAAUUAUCAAUAAUCUCAUAAAUUGUCAACAGAGGAUUGAGCAUCA
B19: chr10:70021928:70021929:-_ENSMUSG00000037747_ENSMUST00000162251|mus_hu|motif|central (ssRNA)
RNA: GGGAGUUCUACAGUCCGACGAUCAUGCUUCAGUGGAAAACAUCUGGUGAUAAAAAUGGACAACAGAGGACCAAUGCUCCGGAGGGAGGAAAAGGGGCUGAGUAAGAAUAAGAAAAGUGGGCAUUAACGUCCAACACUGAUAUUCAACAGAGGAUUGAGCAUCA
B20: chr10:70021928:70021929:-_ENSMUSG00000037747_ENSMUST00000162251|mus_hu|FALSE|FALSE (ssRNA)
RNA: B19 RNA with G80U, G81A
B21: chr17:35122734:35122735:+_ENSMUSG00000007050_ENSMUST00000114011|mus_mus|FALSE|FALSE (ssRNA)
RNA: GGGAGUUCUACAGUCCGACGAUCUCCAUCCCUCAAAUGUAUUACAUGUCGCCACGGAAGGGCUUAGGAUGCUGCUCCCAUCUCCAGGAAAGAUGAGAAAAAGGUACAGACUGGGAGCCAGUCCAGGACCAUUCUGCAGUUCCUCAACAGAGGAUUGAGCAUCA
B22: chr11:54532911:54532912:-_ENSMUSG00000052298_ENSMUST00000064104|mus_mus|motif|central (ssRNA)
RNA: GGGAGUUCUACAGUCCGACGAUCGCAGAGGGGCUGGAGGUGCAAUGAAAAGGCUUAAAAUGGAAAAAUUACAAUACAGUGCGGGCAGUCACAGAAAAGACCAUGCUAAGAUCCGAUCCAUGUCAAUUAAACAUUGAAAAUUCACAACAGAGGAUUGAGCAUCA
B23: chr10:70021928:70021929:-_ENSMUSG00000037747_ENSMUST00000162251|mus_mus|motif|central (ssRNA)
RNA: GGGAGUUCUACAGUCCGACGAUCAUGCAUGCUUCAGUGGGGACAUCUGAUGGCAGAUGGACAACAGAGGGUAAUGCUCCGGUGGGAAGACAGGGUGUGUGGGGCGGGGAAGGGGCGAAAGUGGUGUUAGCGUCCGACACUGAUCAACAGAGGAUUGAGCAUCA
B24: chr19:16212804:16212805:+_ENSG00000167460_ENST00000300933|hu_mus|hu_hu_hu_mus_False|18_68 (ssRNA)
RNA: GGGAGUUCUACAGUCCGACGAUCAACAAUUCUGGAGUGAAGGAAAGAUGUAACAUGGAACAGCAUUCCAUCUAUUACAGAAGGCACAUGGGCAACAAUGAUCACCCCAGCAUUCUCCUACGUUGACCUUAAAGACAAUCUGUUCAACAGAGGAUUGAGCAUCA
B25: 181288587_181288707_5387_3pUTR_ENSMUSG00000000826_ENSMUST00000072334|mouse|control|control (ssRNA)
RNA: GGGAGUUCUACAGUCCGACGAUCUCAUAAUCCAGUGGCUUGGUUUGGCCAUUAAGACCAGAGGACAUGGUUACUUGCUCUGGAGUAAAAAGCUAGAGCUGUUAGGCAAGAAUUCAACCACUAAGGGGCCAGACACUGUGAGGGCAACAGAGGAUUGAGCAUCA
B26: chr2:122485053:122485054:-_ENSG00000155438_ENST00000285814|hu_mus|FALSE|FALSE (ssRNA)
RNA: GGGAGUUCUACAGUCCGACGAUCUAAGCCUGAGUUUCAUAAGGAUAGUAAAACUGAGGGACCGAUGAAGCCUGAAGACAAAUUCAGGACAGGAAAGGGCACAGUCAGGUUCCCAGUGGCUUUCCUCACUGGAAAACCAAACAUCAACAGAGGAUUGAGCAUCA

Each binder was assayed against T1, UNK ZnF1-3 (assay: nsRBNS (natural sequence RNA bind-n-seq); RBNS binding buffer (assumed for nsRBNS): 25 mM Tris pH 7.5, 150 mM KCl, 3 mM MgCl2, 0.01% Triton X-100, 500 ug/ml BSA, 20 U/ml SUPERase-In, 4 C; UNK is unkempt and MSI1 is Musashi-1; names of the RNAs are library labels; protein concentration not given here; high values mean tight binding).
With B1 the binding signal was 0.462 enrichment R. Binder B2 has a binding signal of 0.848 enrichment R. B3 was tested, and the binding signal was 0.781 enrichment R. Binder B4 has a binding signal of 0.616 enrichment R. In the case of B5, the binding signal is reported as 1.6 enrichment R. Binder B6 has a binding signal of 3.51 enrichment R. B7 gave a binding signal of 0.922 enrichment R. Work on B8 yielded a binding signal of 9.05 enrichment R. B9 was tested, and the binding signal was 6.14 enrichment R. Binder B10 has a binding signal of 5.73 enrichment R. In the case of B11, the binding signal is reported as 0.943 enrichment R. B12 showed a binding signal of 0.859 enrichment R. Binder B13 has a binding signal of 1.06 enrichment R. For B14, the binding signal was 0.308 enrichment R. For B15, the binding signal was 1.34 enrichment R. B16 was tested, and the binding signal was 0.807 enrichment R. For B17, the binding signal was 0.931 enrichment R. Work on B18 yielded a binding signal of 0.859 enrichment R. Binder B19 has a binding signal of 4.93 enrichment R. B20 showed a binding signal of 4.68 enrichment R. Binder B21 has a binding signal of 1.03 enrichment R. Work on B22 yielded a binding signal of 4.45 enrichment R. B23 showed a binding signal of 1.77 enrichment R. Work on B24 yielded a binding signal of 0.856 enrichment R. For B25, the binding signal was 1.11 enrichment R. In the case of B26, the binding signal is reported as 0.908 enrichment R.
